# From article PMC5540273 (PLoS ONE, 2017)
# Assays:
# Conditions in all cases: concentration: 1 μM, replicates: in singlicate; n = 1
# TNNI3K = system: TNNI3K
# TRKA = system: T1, TRKA
# T1 construct: gene NTRK1
# TRKB = system: TRKB
# TRKC = system: T2, TRKC
# T2 construct: gene NTRK3
# TRPM6 = system: TRPM6
# TSSK1B = system: TSSK1B
# TSSK3 = system: TSSK3
# TTK = system: TTK
# TXK = system: TXK
# [1] = system: TYK2(JH1domain-catalytic)
# 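Also: KINOMEscan kinase panel screen.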
SMILES,%Inh (TNNI3K) [%],%Inh (TRKA) [%],%Inh (TRKB) [%],%Inh (TRKC) [%],%Inh (TRPM6) [%],%Inh (TSSK1B) [%],%Inh (TSSK3) [%],%Inh (TTK) [%],%Inh (TXK) [%],%Inh [1] [%]
O=C(Nc1n[nH]c2nc(-c3ccccc3)ccc12)C1CC1 [SB-708999],11,1,0,24,0,0,16,0,5,33
O=C1NC(=O)C(c2ccccc2Cl)=C1Nc1cccc(Cl)c1 [SB-342409],98.7,0,0,9,13,100,8,0,33,12
Cc1nn2c(=O)cc(N3CCO[C@H](C)C3)nc2n1Cc1cccc(Cl)c1Cl [GSK2373693],60,0,7,0,0,21,5,0,0,17
CN(C)CCOc1ccc(-c2cc(-c3ccc(Cl)c(O)c3)c(-c3ccncc3)[nH]2)cc1.Cl.Cl [SB-684387],60,9,21,36,36,0,15,0,56,8
COc1cc(Nc2ccnc3cc(-c4ccncc4)ccc23)cc(OC)c1OC.Cl [GW494610],14,38,7,37,16,0,22,0,92.8,17
COc1cc(Nc2nccc(N3CCC(NS(=O)(=O)c4ccc(NC(C)=O)cc4)CC3)n2)cc(OC)c1OC [GSK1379825],40,100,27,15,0,12,25,1,51,75
O=C(O)C(F)(F)F.O=c1[nH]ccc2nc(N[C@@H]3CCNC3)nc(Nc3ccc4c(c3)S(=O)(=O)CC4)c12 [GSK2181306],11,100,92.8,84,38,69,96.5,85,26,90.8
Nc1cccc(-c2ccc3c(N)n[nH]c3c2)c1 [GSK2193613],0,35,40,19,0,0,8,21,3,13
Nc1ncnc2scc(-c3ccc(NC(=O)Cc4cc(F)ccc4F)cc3)c12.O=C(O)C(F)(F)F [SB-731254-M],0,62,72,71,31,0,0,0,8,2
c1ccc(Oc2ccc(Nc3ccnc4cc(-c5ccc(CN6CCCCC6)o5)ccc34)cc2)nc1 [GW567143],1,98.7,18,27,42,6,19,28,0,16
COC(=O)Nc1nc2ccc(Oc3ccc(NC(=O)Nc4cc(C(F)(F)F)ccc4F)cc3)cc2[nH]1.Cl [GW654607],92.4,100,94.8,98.9,26,100,6,17,0,8
CN(c1ccc(NC(=O)Nc2cccc(Cl)c2)cc1)c1ccnc(N)n1.Cl [GW830707],19,57,45,89,0,3,0,0,0,0
CN(c1ccc2c(c1)nc(NCc1ccccc1)n2C)c1ccnc(Nc2ccc(CS(C)(=O)=O)cc2)n1.Cl [GW811603],0,78,77,55,0,0,37,16,78,40
COc1cccc(CC(=O)N2CCc3cc(-c4cn(C)c5ncnc(N)c45)ccc32)c1 [GSK2608899],0,75,28,52,0,29,30,0,0,0
Cc1ccc(O)cc1Nc1ccnc2ccc(C(C)(C)C)cc12 [GW856805],6,37,42,11,21,1,0,17,98.9,54
NCCC(NC(=O)c1cc(Br)c(-c2ccnc3[nH]ccc23)s1)c1ccccc1.O=C(O)C(F)(F)F.O=C(O)C(F)(F)F (stereo not shown) [GSK1307810],2,91.4,59,47,0,0,20,25,0,83
